Source: PubChem BioAssay (NCI)
Several values for one entry are separate records, joined by “and”; a condition that tells them apart may be missing. Identical values can stand only once. Compounds without any hit were thinned out: in the full panel of roughly 83,000, 20% have a hit.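 Percent growth is the endpoint: 0 to 100 indicates growth inhibition (40 means 60% inhibition), 0 means no net growth, and negative values indicate cell death.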 Activity calls are given as the source filed them. The calls were made as follows: active = growth percent below 10; inactive = the rest.

Assays:
Assay in all cases: NCI-60 one-dose screen, 48 h (100 = growth as untreated, 0 = no growth, -100 = all killed)
MDA-MB-435 melanoma = test system: MDA-MB-435 melanoma
SW-620 colon = test system: SW-620 colon
MCF7 breast = test system: MCF7 breast
HCT-116 colon = test system: HCT-116 colon
KM12 colon = test system: KM12 colon
HCC-2998 colon = test system: HCC-2998 colon

Cc1cc(N=Nc2ccccc2C)ccc1N
growth (MDA-MB-435 melanoma; 10 µM unless noted): 82.9% (inactive) | growth (SW-620 colon; 10 µM unless noted): 84.7% (inactive) | growth (MCF7 breast; 10 µM): 58.7% (inactive) | growth (HCT-116 colon; 10 µM unless noted): 78.1% (inactive) | growth (KM12 colon; 10 µM unless noted): 78.2% (inactive)

Oc1cccc2cccnc12
growth (MDA-MB-435 melanoma; 10 µM unless noted): 101% (inactive) and 110% (inactive) and 119% (inactive) | growth (SW-620 colon; 10 µM unless noted): 48.2% (inactive) and 100% (inactive) and 103% (inactive) | growth (MCF7 breast; 10 µM): 1.86% (active) and 103% (inactive) and 104% (inactive) | growth (HCT-116 colon; 10 µM unless noted): 47.6% (inactive) and 108% (inactive) and 113% (inactive) | growth (HCC-2998 colon; 10 µM unless noted): 100% (inactive) and 103% (inactive) and 123% (inactive) | growth (KM12 colon; 10 µM unless noted): 102% (inactive) and 106% (inactive) and 103% (inactive)

NCCc1ccc(OCc2ccccc2)c(OCc2ccccc2)c1
growth (MDA-MB-435 melanoma; 10 µM unless noted): 88.1% (inactive) | growth (SW-620 colon; 10 µM unless noted): 83.7% (inactive) | growth (MCF7 breast; 10 µM): 69.9% (inactive) | growth (HCT-116 colon; 10 µM unless noted): 61.8% (inactive) | growth (HCC-2998 colon; 10 µM unless noted): 34.6% (inactive) | growth (KM12 colon; 10 µM unless noted): 80.7% (inactive)

S=C(SSC(=S)N1CCCCC1)N1CCCCC1
growth (MDA-MB-435 melanoma; 10 µM): 99.3% (inactive) | growth (MDA-MB-435 melanoma; 100 µM): -30.9% (active) | growth (SW-620 colon; 10 µM): 95.3% (inactive) | growth (SW-620 colon; 100 µM): -55.7% (active) | growth (MCF7 breast; 10 µM): 80.1% (inactive) | growth (MCF7 breast; 100 µM): -46.8% (active) | growth (HCT-116 colon; 10 µM): 85.3% (inactive) | growth (HCT-116 colon; 100 µM): -76.4% (active) | growth (HCC-2998 colon; 10 µM): 109% (inactive) | growth (HCC-2998 colon; 100 µM): 22.3% (inactive) | growth (KM12 colon; 10 µM): 102% (inactive) | growth (KM12 colon; 100 µM): -18.5% (active)

O=C1c2ccccc2C(=O)C(Cl)C1Cl (configuration not stated)
growth (MDA-MB-435 melanoma; 10 µM unless noted): 95.9% (inactive) | growth (MCF7 breast; 10 µM): -62.2% (active) | growth (HCT-116 colon; 10 µM unless noted): -95.7% (active) | growth (HCC-2998 colon; 10 µM unless noted): 111% (inactive) | growth (KM12 colon; 10 µM unless noted): 56.8% (inactive)

CN1CCN(c2ccc([N+](=O)[O-])c3no[n+]([O-])c23)CC1
growth (MDA-MB-435 melanoma; 10 µM unless noted): -82.2% (active) | growth (SW-620 colon; 10 µM unless noted): -70.9% (active) | growth (MCF7 breast; 10 µM): -49.3% (active) | growth (HCT-116 colon; 10 µM unless noted): -66.5% (active) | growth (KM12 colon; 10 µM unless noted): -82.8% (active)

CO[C@H](/C(C)=C/C=C/C(C)=C/c1coc(C)n1)[C@H](C)[C@H]1C[C@@H](O)[C@@]2(C)O[C@H]2/C=C/[C@@H](C)[C@@H]2C[C@@H](CC(=O)O2)C[C@H]2O[C@@H]2C(=O)O1
growth (MDA-MB-435 melanoma; 10 µM unless noted): -59.2% (active) | growth (SW-620 colon; 10 µM unless noted): 21.5% (inactive) | growth (MCF7 breast; 10 µM): 14.7% (inactive) | growth (HCT-116 colon; 10 µM unless noted): 4.48% (active) | growth (HCC-2998 colon; 10 µM unless noted): -25.4% (active) | growth (KM12 colon; 10 µM unless noted): -17.9% (active)

C[C@H]1CCC/C=C/[C@@H]2C[C@H](O)C[C@H]2[C@H](O)/C=C/C(=O)O1
growth (MDA-MB-435 melanoma; 10 µM unless noted): 0.489% (active) | growth (SW-620 colon; 10 µM unless noted): -20.4% (active) | growth (MCF7 breast; 10 µM): -11.9% (active) | growth (HCT-116 colon; 10 µM unless noted): -70.8% (active) | growth (HCC-2998 colon; 10 µM unless noted): -49.5% (active) | growth (KM12 colon; 10 µM unless noted): -59.8% (active)

CC[C@@]1(O)C[C@H](OC2CC(N(C)C)C(O)C(C)O2)c2c(O)c3c(c(O)c2[C@H]1OC1CC(N(C)C)C(O)C(C)O1)C(=O)c1cccc(O)c1C3=O (some centres not stated)
growth (MDA-MB-435 melanoma; 10 µM unless noted): -86% (active) | growth (SW-620 colon; 10 µM unless noted): -0.489% (active) | growth (MCF7 breast; 10 µM): -8.26% (active) | growth (HCT-116 colon; 10 µM unless noted): -3.79% (active) | growth (HCC-2998 colon; 10 µM unless noted): -83.6% (active) | growth (KM12 colon; 10 µM unless noted): -50.3% (active)

CC1CCC2(NC1)OC1CC3C4CCC5CC(OC6OC(CO)C(OC7OC(CO)C(O)C(OC8OCC(O)C(O)C8O)C7OC7OC(CO)C(O)C(O)C7O)C(O)C6O)CCC5(C)C4CCC3(C)C1C2C (configuration not stated)
growth (MCF7 breast; 100 µM): -86% (active) and -100% (active)

COC1CC(CC2CCC(C)C(C(C)C(=O)O)O2)OC2(OC(C)(C3CCC(C)(C4OC(C5OC(O)(CO)C(C)CC5C)CC4C)O3)CC2C)C1C (configuration not stated)
growth (MDA-MB-435 melanoma; 10 µM unless noted): -91.7% (active) | growth (SW-620 colon; 10 µM unless noted): 6.56% (active) | growth (MCF7 breast; 10 µM): 8.04% (active) | growth (HCT-116 colon; 10 µM unless noted): 3.98% (active) | growth (HCC-2998 colon; 10 µM unless noted): -10% (active) | growth (KM12 colon; 10 µM unless noted): -33.4% (active)

CCC(=O)OC1CCn2c1nc1c2C(=O)C(C)=C(N2CC2)C1=O (configuration not stated)
growth (MDA-MB-435 melanoma; 10 µM unless noted): -83.6% (active) | growth (SW-620 colon; 10 µM unless noted): 3.77% (active) | growth (MCF7 breast; 10 µM): -15.6% (active) | growth (HCT-116 colon; 10 µM unless noted): 1.09% (active) | growth (HCC-2998 colon; 10 µM unless noted): -52.9% (active) | growth (KM12 colon; 10 µM unless noted): -35.1% (active)

CC1=C(CO)C2=C(C)C3(CC3)[C@@](C)(O)C(=O)C2=C1
growth (MDA-MB-435 melanoma; 10 µM unless noted): 10.7% (inactive) | growth (SW-620 colon; 10 µM unless noted): 26.3% (inactive) | growth (MCF7 breast; 10 µM): 8.34% (active) | growth (HCT-116 colon; 10 µM unless noted): 2.68% (active) | growth (HCC-2998 colon; 10 µM unless noted): -76.7% (active) | growth (KM12 colon; 10 µM unless noted): 12.4% (inactive)

CC[C@@]1(O)C(=O)OCc2c1cc1n(c2=O)Cc2cc3ccccc3nc2-1
growth (MDA-MB-435 melanoma; 10 µM unless noted): -81.5% (active) | growth (SW-620 colon; 10 µM unless noted): -1.68% (active) | growth (MCF7 breast; 10 µM): 2.07% (active) | growth (HCT-116 colon; 10 µM unless noted): -12.5% (active) | growth (HCC-2998 colon; 10 µM unless noted): -73.8% (active) | growth (KM12 colon; 10 µM unless noted): -42.1% (active)
